Data as given in publication PMC4336329 (PLoS ONE, 2015).
Out of some 310,000 compounds screened, about 14,000 (4.5%) showed an effect of 50% or more. Effects have a minus sign here. The list comes from a sample in which strong results are over-represented; it also holds similar structures and randomly drawn compounds.

The molecules below were run against human ether-à-go-go-related gene (hERG) potassium channel (human, UniProt Q12809) (assay: primary screen, population patch clamp on CHO cells stably expressing hERG; higher = less effect of the substance).
Sequence of human ether-à-go-go-related gene (hERG) potassium channel (Q12809 whole entry, looked up): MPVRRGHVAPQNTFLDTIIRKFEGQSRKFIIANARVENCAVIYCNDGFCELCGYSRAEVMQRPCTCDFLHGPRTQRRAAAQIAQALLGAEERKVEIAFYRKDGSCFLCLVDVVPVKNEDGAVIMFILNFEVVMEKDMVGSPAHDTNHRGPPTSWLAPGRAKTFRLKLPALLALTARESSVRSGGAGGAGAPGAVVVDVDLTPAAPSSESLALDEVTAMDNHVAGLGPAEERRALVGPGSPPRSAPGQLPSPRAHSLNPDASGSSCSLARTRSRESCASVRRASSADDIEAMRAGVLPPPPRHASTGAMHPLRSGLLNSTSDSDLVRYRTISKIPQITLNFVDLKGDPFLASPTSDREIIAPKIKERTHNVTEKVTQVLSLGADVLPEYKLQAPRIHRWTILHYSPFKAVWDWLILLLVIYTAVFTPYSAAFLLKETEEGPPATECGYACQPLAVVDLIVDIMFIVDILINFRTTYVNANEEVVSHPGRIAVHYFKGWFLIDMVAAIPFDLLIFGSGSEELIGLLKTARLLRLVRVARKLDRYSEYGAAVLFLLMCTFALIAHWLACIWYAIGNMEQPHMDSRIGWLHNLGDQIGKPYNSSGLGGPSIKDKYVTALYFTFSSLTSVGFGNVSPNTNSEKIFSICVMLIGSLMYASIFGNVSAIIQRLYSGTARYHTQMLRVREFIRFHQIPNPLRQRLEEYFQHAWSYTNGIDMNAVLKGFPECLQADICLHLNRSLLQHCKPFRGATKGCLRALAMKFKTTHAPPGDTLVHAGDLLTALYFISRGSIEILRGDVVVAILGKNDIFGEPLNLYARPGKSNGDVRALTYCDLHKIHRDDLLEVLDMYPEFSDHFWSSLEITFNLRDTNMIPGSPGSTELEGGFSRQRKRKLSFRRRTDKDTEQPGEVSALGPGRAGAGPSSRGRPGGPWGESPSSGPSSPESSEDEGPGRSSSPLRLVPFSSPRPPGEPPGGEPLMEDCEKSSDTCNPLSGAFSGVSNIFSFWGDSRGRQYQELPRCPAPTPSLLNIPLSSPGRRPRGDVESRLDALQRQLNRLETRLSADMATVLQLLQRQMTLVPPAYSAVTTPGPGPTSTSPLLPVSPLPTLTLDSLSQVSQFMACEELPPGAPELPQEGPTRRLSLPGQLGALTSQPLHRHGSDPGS
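Further: peak tail current of the secondary pulse compared with the same well before compound.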

In order of rising “hERG current change (%, negative = inhibition) at 10uM” value:
1. CCn1ccnc1CN1CCCC(C(=O)c2ccc3c4c(cccc24)CC3)C1 (centres unmarked)  -77.4%
2. CN1CCC(C(=O)N2CCCC(C(=O)c3ccc4c5c(cccc35)CC4)C2)CC1 (centres unmarked)  -61.1%
3. O=C(c1ccc2c3c(cccc13)CC2)C1CCCN(Cc2ncc[nH]2)C1 (centres unmarked)  -55.7%
4. COc1cc(CN2CCCC(C(=O)c3ccc4c5c(cccc35)CC4)C2)cc(OC)c1O (centres unmarked)  -53%
5. Cc1cccc(CN2CCCC(C(=O)c3ccc4c5c(cccc35)CC4)C2)n1 (centres unmarked)  -40.7%
6. Cc1cnc(CN2CCCC(C(=O)c3ccc4c5c(cccc35)CC4)C2)[nH]1 (centres unmarked)  -31.7%
7. COCC(=O)N1CCCC(C(=O)c2ccc3c4c(cccc24)CC3)C1 (centres unmarked)  -21.2%
8. Cc1ncoc1C(=O)N1CCCC(C(=O)c2ccc3c4c(cccc24)CC3)C1 (centres unmarked)  -15.5%
9. CCOC(=O)c1cc2occc2n1CC(=O)Nc1ccc(OC)cc1OC  -15%
10. Cc1ncccc1C(=O)N1CCCC(C(=O)c2ccc3c4c(cccc24)CC3)C1 (centres unmarked)  -13.2%
11. CC(c1ccccc1)n1c(-c2ccccc2F)n[nH]c1=S (centres unmarked)  -11.9%
12. N#CCCN(Cc1cccnc1)C(=O)Nc1cccc(Cl)c1  -10.9%
13. O=c1c2ccccc2oc2nc(-c3ccco3)n(Cc3ccccc3)c(=O)c12  -9.22%
14. CC(=O)N1CCCC(C(=O)c2ccc3c4c(cccc24)CC3)C1 (centres unmarked)  -8.18%
15. Cc1ccc(S(=O)(=O)NCc2ccco2)c(C)c1C  -4.4%
16. COc1cc(C(=O)NCC(=O)N/N=C(/C)c2cccs2)cc(OC)c1OC  -0.388%
17. O=C(NCCOc1nc(N2CCCCC2)nc(N2CCOCC2)n1)Nc1ccccc1  -0.098%
18. CN(NC(=O)c1ccco1)c1nc2ccccc2nc1C(F)(F)F  0.871%
19. Cc1ccc(S(=O)(=O)NCc2ccccc2)cc1C(=O)N(C)Cc1ccc(F)cc1  5.11%
20. C=C[C@@H]1c2cc(C)ccc2N(S(=O)(=O)c2ccc(C)cc2)[C@H](c2ccccc2C(F)(F)F)C1(C#N)C#N  7.01%
21. CC(=O)NCC(=O)N1CCCC(C(=O)c2ccc3c4c(cccc24)CC3)C1 (centres unmarked)  8.94%
22. Cc1ccc(OCC(=O)NCCNC(=O)c2ccncc2)cc1C  15.9%
23. Cc1ccc(CC(=O)Nc2ccc(S(=O)(=O)Nc3ncccn3)cc2)cc1  19.9%
